The list is not random: actives were taken first. Their share in the collection is about 6.7%.
C diff growth: inhibitors of Clostridium difficile growth | 86,000 compounds, 0.25% hits | Clostridium difficile clinical isolate growth, OD600, 24 h; active compounds read low | growth activity, negative = inhibition, % at 16 µg/mL (by protocol);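 active means mean growth activity at or below -80% and every replicate also at or below -80%; inconclusive means mean at or below -80% but some replicate above -80%; inactive means mean growth activity above -80%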;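 further: 0% = DMSO wells and -100% = levofloxacin 16 µg/mL wells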
Pf Dd2 growth: blocks growth of Plasmodium falciparum Dd2 parasites; activity change, % at 10 µM; P. falciparum Dd2 growth, SYBR Green, 72 h; active compounds read low; 94,000 compounds, 2.3% hits; in the data active means activity change below about -80%; inconclusive means no clear call, values can overlap the other calls
T cruzi growth-1: T. cruzi proliferation inhibition | T. cruzi beta-gal in NIH3T3, GalScreen luminescence, 90 h | inhibition, % at 8.34 µM | 77,000 compounds, 5.9% hits;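 active means mean inhibition above about 93%, with at least 55% of replicates each passing it, limit read from the data, passing the limit was not always enough; inconclusive means only one of those two conditions holds; inactive means neither condition holds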
T cruzi growth-2: Trypanosoma cruzi proliferation inhibition. shares compounds with T cruzi growth-1. T. cruzi beta-gal in NIH3T3, GalScreen luminescence, 90 h. inhibition, % at 8.35 µM. 5,600 compounds, 72% hits. AID 651739;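 active means mean replicate inhibition above about 95% and at least 55% of replicates individually reaching it, limit read from the data; inconclusive means only one of the two criteria is met; inactive means neither criterion is met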
T cruzi growth-3: Trypanosoma cruzi proliferation inhibition; shares compounds with T cruzi growth-1; T. cruzi beta-gal in NIH3T3, GalScreen luminescence, 90 h; inhibition, % at 2.09 µM; 5,600 compounds, 21% hits; AID 651740;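 active means mean inhibition above about 95%, with at least 55% of replicates also reaching it, limit read from the data; inconclusive means meets just one of the two conditions; inactive means meets neither condition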;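 further: plate controls were neutral control median for no effect and positive control median for full effect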
NIH3T3 tox: kills mouse NIH/3T3 fibroblasts. shares compounds with T cruzi growth-1. NIH/3T3 viability, CellTiter-Glo ATP luminescence, 90 h. cytotoxicity (signal decrease), % at 8.35 µM. 5,600 compounds, 14% hits. AID 651742;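 active means mean signal decrease across replicates above about 35% based on untreated-well scatter, with enough replicates individually passing, limit read from the data; inconclusive means no rule stated though some were filed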;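 further: 0% = median of neutral control wells and 100% = median of positive control wells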
3T3 cytotox 2: cytotoxicity in mouse NIH/3T3 fibroblasts; shares compounds with T cruzi growth-1; NIH/3T3 viability, CellTiter-Glo ATP luminescence, 90 h; inhibition, % at 24.9 µM; 5,600 compounds, 56% hits;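 active means mean loss of cell viability signal at or above a set limit, and enough replicates individually reaching it; inconclusive means meets only the mean limit or only the replicate share; inactive means meets neither condition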;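 further: 0% = median of neutral control wells and 100% = median of positive control wells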
An asterisk follows results filed as active; ? = inconclusive; / = not tested or not shown.

SMILES | C diff growth | Pf Dd2 growth | T cruzi growth-1 | T cruzi growth-2 | T cruzi growth-3 | NIH3T3 tox | 3T3 cytotox 2
C[C@H]1CN([C@@H](C)CO)C(=O)c2cc(NS(C)(=O)=O)ccc2O[C@@H]1CN(C)S(C)(=O)=O | / | 12.3 | -52.1 | / | / | / | /
CC(C)NC(=O)N(C)C[C@H]1Oc2ccc(NS(=O)(=O)c3ccc(Cl)cc3)cc2C(=O)N([C@H](C)CO)C[C@@H]1C | 0.4 | 24.9 | -24.6 | / | / | / | /
C[C@H](CO)N1C[C@H](C)[C@@H](CN(C)C(=O)NC2CCCC2)Oc2ncc(C#CC3CCCCC3)cc2C1=O | 10.9 | -62.3 | 94.7 | / | / | / | /
COc1ccccc1-c1ccc([C@H]2[C@@H](CO)N(C(=O)C3CCOCC3)[C@H]2C#N)cc1 | 2.1 | 29.1 | -10.0 | / | / | / | /
O=C(C[C@H]1CC[C@H]2[C@@H](COC[C@H](O)CN2CCC(F)(F)F)O1)NCc1ccc(Oc2ccccc2)cc1 | 19.6 | / | 108.2* | 104.0* | 25.8 | 9.5 | 17.4
COc1ccc2c3c([nH]c2c1)[C@H](CO)N(S(C)(=O)=O)CC31CCN(CC2CCCCC2)CC1 | -6.9 | ? | / | / | / | / | /
CCCC(=O)Nc1ccc2c(c1)C(=O)N(C)C[C@H](OC)[C@@H](C)CN(CCc1ccccc1)[C@@H](C)CO2 | 0.4 | -42.4 | 16.5 | / | / | / | /
COc1cccc(NC(=O)N(C)C[C@H]2Oc3cc(-c4ccccc4OC)ccc3S(=O)(=O)N([C@H](C)CO)C[C@@H]2C)c1 | -1.3 | -17.3 | / | / | / | / | /
N#C[C@H]1[C@@H](c2ccc(C3=CCCCC3)cc2)[C@H](CO)N1C(=O)c1ccccn1 | 8.5 | -3.4 | 31.3 | / | / | / | /
CCCNC(=O)[C@@H]1[C@@H](CO)[C@@H]2Cn3c(ccc(C4=CCCC4)c3=O)[C@H]1N2Cc1ccncc1 | -2.9 | 8.1 | -1.0 | / | / | / | /
COc1ccccc1NC(=O)N[C@@H]1CC[C@@H](CC(=O)N2CCC(Cc3ccccc3)CC2)O[C@@H]1CO | -16.8 | 0.1 | / | / | / | / | /
COc1ccc(S(=O)(=O)N(C)C[C@@H]2OCCCC[C@@H](C)Oc3ccc(N(C)C)cc3C(=O)N([C@H](C)CO)C[C@H]2C)cc1 | -0.4 | 2.2 | 76.0 | / | / | / | /
C[C@H](CO)N1C[C@H](C)[C@H](CN(C)C(=O)Cc2ccccc2)OCCCC[C@H](C)Oc2ccc(NC(=O)Nc3cccc4ccccc34)cc2C1=O | -1.9 | 1.7 | 85.3 | / | / | / | /
C[C@@H]1CN([C@H](C)CO)C(=O)c2cccc(NS(=O)(=O)c3ccccc3)c2O[C@H]1CN(C)C(=O)NC1CCCCC1 | 3.6 | -1.2 | 51.9 | / | / | / | /
O=C(CN1CCOCC1)N[C@H]1CC[C@@H](CCn2cc(C3CCCCC3)nn2)O[C@H]1CO | -3.6 | 17.7 | -35.9 | / | / | / | /
C[C@H]1CN([C@@H](C)CO)S(=O)(=O)c2ccc(C#CC3CC3)cc2O[C@@H]1CN(C)C(=O)Nc1cc(F)ccc1F | / | -54.6 | 111.1* | 107.9* | 79.3 | 39.4* | 36.3*
COC(=O)[C@@H]1[C@@H](CO)[C@@H]2Cn3c(cccc3=O)[C@@H]2N1C(=O)C1CCCC1 | -3.9 | 37.8 | / | / | / | / | /
C[C@H](CO)N1C[C@H](C)[C@@H](CN(C)C(=O)Nc2ccccc2)OCCCC[C@H](C)Oc2ccc(NS(=O)(=O)c3ccc(Cl)cc3)cc2C1=O | 12.7 | -63.1 | 89.5 | / | / | / | /
C[C@H]1CN([C@@H](C)CO)S(=O)(=O)c2ccc(C3=CCCCC3)cc2O[C@@H]1CN(C)Cc1cncnc1 | -5.4 | -22.4 | 102.4* | 101.8* | 62.8 | 55.0* | 69.2*
O=C(c1cccc(F)c1)N1CCCCN2[C@H](C1)[C@@H](c1ccc(-c3cncnc3)cc1)[C@@H]2CO | -13.2 | 19.9 | 22.2 | / | / | / | /
COc1ccc(C#Cc2cnc3c(c2)C(=O)N([C@H](C)CO)C[C@H](C)[C@H](CN(C)C(C)=O)O3)cc1 | 5.2 | -4.8 | 109.7* | 89.5 | -18.2 | 21.1 | 34.4*
CO[C@H]1CN(C)C(=O)c2ccc(NC(=O)C3CC3)cc2OC[C@@H](C)N(Cc2ccccc2)C[C@@H]1C | / | -31.5 | 44.0 | / | / | / | /
C[C@@H]1CCCCO[C@@H](CN(C)C(=O)C2CCCCC2)[C@@H](C)CN([C@@H](C)CO)C(=O)c2cc(NC(=O)Nc3cccc4ccccc34)ccc2O1 | 8.3 | -89.2* | 109.8* | 105.7* | 65.1 | -9.3 | -26.9
COc1ccccc1C(=O)Nc1ccc2c(c1)C(=O)N(C)[C@@H]1CC[C@@H](CC(=O)NCc3ccc(Cl)c(Cl)c3)O[C@H]1CO2 | 2.6 | -41.0 | 70.1 | / | / | / | /
CS(=O)(=O)Nc1ccc2c(c1)[C@@H]1C[C@H](CC(=O)N3CCc4ccccc4C3)O[C@H](CO)[C@@H]1O2 | -2.7 | -0.4 | / | / | / | / | /
SMILES | C diff growth | Pf Dd2 growth | T cruzi growth-1 | T cruzi growth-2 | T cruzi growth-3 | NIH3T3 tox | 3T3 cytotox 2
C[C@H](CO)N1C[C@H](C)[C@@H](CN(C)Cc2ccc(C(=O)Nc3ccccc3N)cc2)Oc2ccc(NS(=O)(=O)c3ccc(F)cc3)cc2CC1=O | -1.4 | ? | 59.7 | / | / | / | /
O=C(C1CC1)N1CC[C@H]2[C@H](CO)Nc3ccc(-c4cccc(F)c4)cc3[C@H]21 | -31.0 | -11.1 | 116.5* | 98.9* | 94.1 | 3.8 | 17.1
C[C@@H]1CN([C@H](C)CO)S(=O)(=O)c2ccc(C#CCN(C)C)cc2O[C@H]1CN(C)CC1CCCC1 | 7.5 | -76.7 | 103.8* | 106.8* | 69.3 | 10.5 | 104.4*
CO[C@H]1CN(C)C(=O)c2cc(NC(=O)c3cc(C)on3)ccc2OC[C@@H](C)N(CC2CC2)C[C@@H]1C | / | -29.9 | 19.8 | / | / | / | /
COc1ccc(S(=O)(=O)N(C)C[C@H]2OCCCC[C@@H](C)Oc3ccc(NS(=O)(=O)c4ccc(F)cc4)cc3C(=O)N([C@@H](C)CO)C[C@H]2C)cc1 | 6.0 | -51.3 | 100.4* | 98.5* | 75.1 | -16.2 | -14.6
O=C(NCCN1CCCCC1)[C@@H]1N[C@@H]2c3ccc(-c4ccncc4)c(=O)n3C[C@@H]2[C@H]1CO | / | -5.9 | 101.3* | -17.1 | -10.7 | -9.4 | -25.6
N#C[C@@H]1[C@H](c2ccc(-c3cccc(F)c3)cc2)[C@@H](CO)N1S(=O)(=O)c1cccc(F)c1 | 9.7 | -24.2 | 101.5* | 105.5* | 102.9* | 13.9 | 104.7*
Cc1ccc(S(=O)(=O)Nc2ccc3c(c2)C(=O)N([C@H](C)CO)C[C@@H](C)[C@H](CN(C)C(=O)NC(C)C)O3)cc1 | -3.6 | -23.7 | -12.6 | / | / | / | /
COc1ccc(S(=O)(=O)N(C)C[C@H]2OCCCC[C@H](C)Oc3ccc(NS(C)(=O)=O)cc3C(=O)N([C@@H](C)CO)C[C@@H]2C)cc1 | 5.0 | -37.7 | -50.3 | / | / | / | /

Screening results as filed in PubChem.
